# Screening results deposited in PubChem BioAssay by National Center for Advancing Translational Sciences (NCATS).
# GBA activity: Glucocerebrosidase | purified enzyme, resorufin glucoside fluorescence (screen aimed at inhibitors), 20 min | Potency, µM | hit rate 1.1% among 48,000 | AID 360, 2006; in the data active = potency below about 15 µM; inconclusive = mostly about 16 µM to 33 µM;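 also: the screen sought inhibitors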
#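 Compounds titrated against 0.2 nM normal enzyme, 30 uM resorufin beta-D-glucopyranoside substrate, citrate/phosphate buffer with taurocholate and tween-20, pH 5.9. Reaction ran 20 min at room temperature; fluorescence (Ex 548/Em 600) gave AC50.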
# HEK293 cAMP ctrl: qHTS Assay for Agonists of the Thyroid Stimulating Hormone Receptor: Activators of Intracellular cAMP Concentrations in Parental HEK 293; Potency, µM (titrated, usually from 57.1 µM), for the others: top-dose activation, most hits filed as activators; hit rate 2.5% among 73,000; parental HEK293 CNG cAMP sensor, membrane potential fluorescence; also: % of control where 0% means no effect; nearly all actives have a fitted effect of over 55% in size
#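 Parental HEK 293 cells stably expressing a cAMP-gated CNG channel were loaded with membrane potential dye containing 100 uM RO 20-1724 for 60 min. Compound added for 30 min; depolarization read as fluorescence intensity at 590 nm.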
# TSHR ag: qHTS Assay for Agonists of the Thyroid Stimulating Hormone Receptor; Potency, µM (series often up to 57.1 µM), for inactives: top-dose activation, actives largely listed as activators; HEK293-CNG-TSHR cells (CNG channel as cAMP sensor), membrane potential dye, cAMP; hit rate 0.48% among 73,000; Thyrotropin receptor (Homo sapiens), P16473; active = well fitted activation curve with a large enough effect in the main read-out, with a control signal flat, not every such curve was filed as active; inconclusive = small, poorly fitted or top-dose-only effect, or a change in a side signal; inactive = no such curve, though single readings can be large or run the other way; % of control where 0% means no effect;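 also: the control signal comes from parental cells without the receptor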
# Target sequence (P16473 whole entry, looked up): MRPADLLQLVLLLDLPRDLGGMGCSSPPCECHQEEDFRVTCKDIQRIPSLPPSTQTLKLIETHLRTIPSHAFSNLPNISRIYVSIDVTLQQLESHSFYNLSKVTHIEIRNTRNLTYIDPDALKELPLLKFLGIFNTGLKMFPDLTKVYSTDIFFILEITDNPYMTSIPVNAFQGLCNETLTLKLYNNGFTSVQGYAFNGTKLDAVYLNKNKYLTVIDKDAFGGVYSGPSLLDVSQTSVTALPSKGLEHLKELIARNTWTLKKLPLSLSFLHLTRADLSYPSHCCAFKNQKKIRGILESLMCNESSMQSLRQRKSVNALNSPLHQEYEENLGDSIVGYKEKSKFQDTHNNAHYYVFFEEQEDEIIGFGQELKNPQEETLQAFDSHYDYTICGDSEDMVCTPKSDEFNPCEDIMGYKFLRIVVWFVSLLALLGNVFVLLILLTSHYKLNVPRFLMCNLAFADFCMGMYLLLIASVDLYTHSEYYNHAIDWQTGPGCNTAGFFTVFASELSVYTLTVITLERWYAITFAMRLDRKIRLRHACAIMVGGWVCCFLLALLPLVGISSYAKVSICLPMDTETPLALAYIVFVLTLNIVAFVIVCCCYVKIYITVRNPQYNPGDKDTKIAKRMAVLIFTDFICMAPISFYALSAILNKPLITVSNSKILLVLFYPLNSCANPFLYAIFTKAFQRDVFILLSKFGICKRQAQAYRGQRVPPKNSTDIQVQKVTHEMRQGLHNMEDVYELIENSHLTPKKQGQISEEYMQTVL
#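 HEK 293 cells stably expressing TSHR and a modified CNG channel, with CNG-only parental cells as counterscreen, were preloaded 60 min at room temperature with membrane potential dye containing 100 uM RO 20-1724. Compound exposure was 30 min, and depolarization was read as fluorescence at 590 nm.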
# Bst PK mod: Pyruvate Kinase; purified pyruvate kinase, luminescence ATP production; ribose 5-phosphate activator present at AC10; Potency, µM; hit rate 1.2% among 51,000; in the data active = potency below about 11 µM; inconclusive = mostly about 12 µM to 25 µM;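 the screen sought inhibitors and activators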;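 also: scaled between full activation by ribose 5 phosphate and full inhibition by luteolin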
# FLuc inh: qHTS Assay for Inhibitors of Firefly Luciferase; Luciferin 4-monooxygenase (Photinus pyralis), P08659; purified firefly luciferase, luminescence, 8 min; Potency, µM (top dose mostly 57.1 µM), without a hit: at the highest dose activity change, negative = inhibition, actives largely listed as inhibitors; hit rate 2.2% among 72,000; also: % is scaled to controls: 0 for no effect and ±100 for the full control effect; nearly all actives have a fitted effect of over 40% in size
#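 Firefly luciferase (PKLight detection mix) with 10 uM ATP in pH 7.2 imidazole buffer (KCl, MgCl2, Tween 20, BSA). Compounds tested across a concentration series (qHTS). Luminescence read after 8 min at ambient temperature.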
# * = called active by the depositor; i = inactive; ? = inconclusive; . = no result shown; ! = a repeat was not active; [ ] = dose if it differs, or a comment. An excerpt weighted towards active compounds, which were near 5.8% of everything screened. Unless noted, calls follow the shape of the dose curve; as a rule, active = well fitted curve in the direction sought with a large enough effect; inconclusive = small, poorly fitted or top-dose-only effect, or another doubt; inactive = no such curve, though single readings can be large; an effect the other way counts as inactive or inconclusive. Potency is read from the fitted curve at half-maximal effect.
SMILES,GBA activity,HEK293 cAMP ctrl,TSHR ag,Bst PK mod,FLuc inh
CN(Cc1ccco1)c1ncncc1-c1ccc2c(c1)OCO2,.,18%,25µM*,.,3%[2.29 µM]
COc1cccc(NC(=O)c2ccccc2-c2nc(-c3ccc(Cl)cc3)no2)c1,>77,?,?,>57,-6%
Cc1ccnc(Nc2nc(-c3c(C)nc4sccn34)cs2)c1,>77,-14%,-16%,11*,16µM*
CCOc1ccc(-c2nnc(-c3ccncc3)o2)cc1,>77,18%,5%,2.1*,-21%
CC(=O)c1ccc(C2C=CC(Oc3ccc(F)cc3C)C(CO)O2)cc1 (stereo not given),.,0%[11.4 µM],-5%[11.4 µM],.,.
CC(=O)Oc1ccc2occ(C(=O)c3cccs3)c2c1,.,25µM*,?,.,?
Cc1ccc(S(=O)(=O)N[C@H]2COC(=O)[C@H](C)COC(=O)C/C=C\[C@H]2C)cc1,.,-6%[11.4 µM],-5%[11.4 µM],.,1%[11.4 µM]
Clc1ccccc1-c1nc(-c2cccnc2)no1,i,19%,8%,?,13µM*
Cc1cc(NC(=O)CSc2ccc(-c3nc4cc(C)c(C)cc4[nH]3)cn2)no1,>77,9%,-8%[11.4 µM],i,0.32µM*
COc1ccc2nc(C)cc(N3CC(C)OC(C)C3)c2c1 (stereo not given),>77,16µM*,?,>57,1%
NC(=O)NCCS[C@H]1CCCC[C@@H]1O,.,?,?,.,2%[11.4 µM]
O=C(Nc1ccc(O)c(C(=O)O)c1)c1ccc2c(c1)C(=O)N(CC1CCCO1)C2=O (stereo not given),>77,8%,-4%,.,13µM*
COc1ccc(S(=O)(=O)N2CCCCC2)cc1C(C)C,>77,32µM*,?,>57,0%
COc1ccc(O[C@H]2C=C[C@@H](c3ccccc3)O[C@@H]2CO/N=C(\C)CCN2CCCc3nc(C)c(C)cc32)cc1,.,14%[11.4 µM],4%[11.4 µM],.,0%[11.4 µM]
CCNc1ncc2nc(-c3cccc(C#N)c3)c(=O)n(CCC#N)c2n1,.,6%,4%,.,2%[11.4 µM]
Cn1cccc1-c1nc2ccc(NC(=O)c3ccccc3)cc2[nH]1,.,4%,2%,.,-17%
Cc1ccc(OCCn2c(NC(=O)c3ccco3)nc3ccccc32)cc1,>77,16µM*,?,>57,-5%
O=C(c1cc(-c2ccc(Cl)cc2Cl)on1)N1CCOCC1,>77,4%,-10%,6.3*,7.9µM*
c1ccc(-c2ccc(-c3nc(-c4cccnc4)no3)cc2)cc1,.,11%,-5%,.,3.2µM*
CN1C(=O)CC[C@@H]1c1cccnc1,.,0%,-3%,.,0%[11.4 µM]
CCC12C=C(/C=C/c3ccccc3)C(CC)(C1)C(c1ccccc1)CC2=O (stereo not given),.,12%[11.4 µM],11%[11.4 µM],.,.
Cc1csc(SCc2nnc(-c3ccccc3Br)o2)n1,>77,23%,11%,.,20µM*
Cc1noc(C)c1C(=O)N1CCC2(CC1)CCN(c1ccccn1)CC2,.,7%,4%,.,1%[11.4 µM]
CCC(C)(C)n1nnnc1C(c1ccccn1)N1CCOCC1 (stereo not given),>77,8%,-9%,>57,2%
N#Cc1nc(-c2ccc(OCc3ccccc3)cc2)oc1NCc1cccnc1,>77,9%,25%,.,0%
SMILES,GBA activity,HEK293 cAMP ctrl,TSHR ag,Bst PK mod,FLuc inh
COc1ccccc1NC(=O)Cn1nc(C(F)(F)F)c2c1CCCC2,>77,20µM*,?,>57,-4%
CC(=O)C1(C)CC2=C(CCCC2(C)C)CC1C (stereo not given),.,20%,3%,.,.
CCc1cc(=O)oc2cc3oc(C)c(C)c3cc12,i,25µM*,?,>57,-1%
Nc1nc(-c2ccccc2)cc(C(F)(F)F)n1,>77,20%,-1%,.,-1%
O=C(c1ccco1)N1CCN(CC(=O)N2CCCc3c2c(=O)oc2ccc(O)cc32)CC1,>77,4%,1%,>57,3%
c1ccc(CN2CCN(c3nc(-c4ccccc4)nc(-n4ccnc4)n3)CC2)cc1,.,?,?,4.4*,2%
CO[C@H]1COC(=O)C/C=C\[C@@H](C)COC(=O)[C@@H](OCc2ccccc2)/C=C\[C@@H]1C,.,?,?,.,1%[11.4 µM]
COc1ccc(C(=O)NCCCn2ccnc2)cc1,>77,1.3µM*,?,>57,3%
COc1cc2c(cc1OC)[C@H](c1ccccc1)CN(C)CC2,.,8%,13%,.,-7%
Cc1csc(SCC(=O)Nc2cccc3nsnc23)n1,>77,20µM*,?,>57,1%
C=CCc1cccc(C2C(C)CCC3C(=O)N4C(Cc5c([nH]c6ccccc56)C4c4cc(OC)c(OC)c(OC)c4)C(=O)N32)c1 (stereo not given),.,-2%[11.4 µM],-1%[11.4 µM],.,.
N#Cc1nc(-c2ccc(Cl)cc2)oc1N1CCCCC1,.,.,.,5.1*,2%[25.5 µM]
Cc1noc(NC(=O)Nc2ccccc2F)c1C#N,.,14%[11.4 µM],-1%[11.4 µM],.,0%[11.4 µM]
CC1CCC2C(=O)N3C(CCC(C)[C@@H]3c3ccc(-c4ccco4)cc3)C(=O)N2C1c1cccc(N2CCCC2=O)c1 (stereo not given in full),.,-1%[11.4 µM],-8%[11.4 µM],.,.
COc1ccc(OCCCC(=O)N2CCCc3ccccc32)cc1,>77,16µM*,?,>57,1%
Cc1noc(C)c1CSc1ccccc1C(=O)N1CCN(c2ccccc2)CC1,>77,21%,3.2µM*,>57,2%
Cn1c(=O)c2cn(-c3ccc4c(c3)OCCO4)cc2n(C)c1=O,>77,5%,6%,5.6*,-14%
O=C(CSc1nnc(COc2ccc(Cl)cc2)n1Cc1ccco1)c1ccccc1F,>77,25µM*,?,>57,-14%
O=C(O)[C@H]1CN(CCCP(=O)(O)O)CCN1,.,14%,6%,.,-2%
Cc1cc(C(=O)CN2C(=O)c3ccccc3S2(=O)=O)c(C)n1CC1CCCO1 (stereo not given),>77,-7%,2%,.,16µM*
COc1ccccc1Nc1nc2ccccc2[nH]1,>77,1%,8%,.,13µM*
NC(N)=N[C@H](CCC(=O)O)C(=O)O,.,5%,-33%,.,1%
Nc1nnnn1/N=C/c1ccccc1OCc1ccc(Cl)cc1Cl,>77,32µM*,?,>57,0%
Cc1csc(NC(=O)CCn2c(=O)sc3ccccc32)n1,>77,12%,10%,>57,-14%
